# Source: PubChem BioAssay (Sanford-Burnham Center for Chemical Genomics)
# ER stress death: protection against thapsigargin ER stress killing – CSM14.1 cells, ATP luminescence, primary screen | CSM14.1 thapsigargin ER stress survival | relative survival (cellular ATP), % at 15 µg/mL (by protocol) | 48,000 compounds, 0.33% hits;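 active = survival measured by cellular ATP above 50% at 15 µg/ml in the first screen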;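 note: cell death triggered by about 15 µM thapsigargin; ATP read 24 h after thapsigargin was added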
# A number is an active result; . = inactive. Only a selection was taken, and hits are over-represented in it overall.
SMILES,ER stress death
Cc1nc(C)c(-c2csc(Nc3ccc(O)cc3)n2)s1,.
CCOc1ccc(C(=O)Nc2ccc(Cc3ccncc3)cc2)cc1Cl,.
COc1ccc(S(=O)(=O)N(CCc2ccccc2)CC(=O)N2CCCC2)cc1,.
CCc1cc2c(N3CCN(Cc4ccc(Cl)cc4Cl)CC3)ncnc2s1,98
Cc1ccc(C2(c3ccc(C)cc3)CC2C(=O)Nc2cccnc2)cc1 (configuration not stated),78
COc1cc2ccccc2cc1C(=O)Nc1cccc([N+](=O)[O-])c1,.
CCc1nnc(NC(=O)CC(c2ccccc2)c2ccccc2)s1,.
COc1ccc(C2CC(=O)C3=C(C2)Nc2ccccc2NC3c2cccc(Br)c2)cc1OC (configuration not stated),122.2
COc1ccc(CC(=O)N=Nc2c(O)n(CN3CCCC3)c3ccccc23)cc1,.
N/C(=N\OC(=O)c1cccc(Br)c1)c1ccc(Cl)cc1,.
Cc1ccc2nc(-c3cc(N=C/C=C/c4ccc(Cl)cc4)ccc3O)oc2c1,.
COc1ccc(C(=O)Nc2ccc(C)cc2C)cc1OC,.
CCOC(=O)c1cnn(-c2ncnc3sc(CC)cc23)c1N,.
CCN1C(=O)c2cccc3c(NC(=O)c4ccc(S(=O)(=O)N5CCCCCC5)cc4)ccc1c23,96.4
COc1ccc(C2Nc3ccccc3NC3=C2C(=O)CC(c2ccccc2)C3)cc1OC (configuration not stated),.
O=c1oc(-c2ccc(Br)cc2)nc2cc(Cl)ccc12,.
COc1ccccc1C1Nc2ccccc2NC2=C1C(=O)CC(c1ccccc1)C2 (configuration not stated),.
CCCCOC(=O)C1=C(C)NC2=C(C(=O)CC(c3ccccc3)C2)C1c1ccco1 (configuration not stated),68
COc1cccc(CN2CCN(C(=O)c3ccc(-c4ccccc4)cc3)CC2)c1OC,113.1
CCN1C(=O)/C(=C\c2ccc(-c3ccc([N+](=O)[O-])cc3)o2)SC1=S,.
O=C(c1nn2c(c1Cl)NC(c1cccs1)CC2C(F)(F)F)N1CCOCC1 (configuration not stated),.
c1ccc(CN2CCC(N3CCN(C4CCC(c5ccccc5)CC4)CC3)CC2)cc1 (configuration not stated),.
Cc1ccc(C2(c3ccc(C)cc3)CC2C(=O)Nc2ccccc2)cc1 (configuration not stated),.
CSc1nc(NC(N)=O)c2c3c(sc2n1)CC(C(C)(C)C)CC3 (configuration not stated),58.4
COc1ccccc1C(=O)N1CCN(Cc2ccccc2[N+](=O)[O-])CC1,.
SMILES,ER stress death
CCOC(=O)C1C(=O)C=C(C)C(C(=O)OCC)C1c1ccc(Br)cc1 (configuration not stated),.
COc1ccc(C(=O)/C=C/Nc2ccc(Cl)c([N+](=O)[O-])c2)cc1,.
Cc1cccc(NC(=O)CC2CCCCC2)c1,.
COc1ccc(C2(CC(=O)Nc3ccc(Br)cc3)C(=O)c3ccccc3C2=O)cc1,.
Cc1ccc(Cl)cc1NC(=O)CSC(N)=O,.
COc1ccccc1NC(=O)C1=C(C)NC(=O)NC1c1ccc(Cl)cc1 (configuration not stated),.
O=C1CCCC2=C1C(c1ccc([N+](=O)[O-])cc1)Nc1ccc(C(=O)c3ccccc3)cc1N2 (configuration not stated),121.3
Cc1ccc(NC(=O)CC2SC(=Nc3ccccc3)N(c3ccccc3)C2=O)cc1 (configuration not stated),.
C1=CCC(/C=N/N=C(/c2ccccc2)C23CN4CN(CN(C4)C2)C3)CC1 (configuration not stated),.
CC1(C)C/C(=N\N)c2cc(=O)[nH]nc2C1,.
O=[N+]([O-])c1ccc(-c2nnc(-c3ccco3)o2)c(Cl)c1,.
O=C(c1ccc(F)cc1)N1CCN(Cc2ccc(Cl)cc2)CC1,.
COc1ccc(CNc2ccc3c(c2)ncn3C)cc1,.
COc1ccc(C(=O)N2CCN(Cc3cc(OC)c(O)c(OC)c3)CC2)cc1,.
CCOc1ccc(Nc2nc(-c3ccccn3)cs2)cc1,.
COc1ccc(C2CC(=O)C3=C(C2)Nc2ccccc2NC3c2cc(OC)c(OC)cc2OC)cc1 (configuration not stated),.
CCOC(=O)CCCSc1nnc(CCCN2C(=O)c3cccc4cccc(c34)C2=O)n1-c1ccccc1,.
NC1=NN(c2ccc(N)cc2)CC1,.
COc1cccc(CN2CCN(C(=O)c3ccc(-c4ccccc4)cc3)CC2)c1,92.8
CCCC(=O)NC(c1ccc(Cl)cc1)c1ccc2cccnc2c1O (configuration not stated),.
O=C(N/N=C\c1ccc(N2CCCC2)c([N+](=O)[O-])c1)c1ccccn1,.
O=C(c1cccc(F)c1)N1CCN(c2ccccc2)CC1,.
COc1ccc(CCNC(=O)C(=O)Nc2ccc(OC)c(Cl)c2)cc1,.
CCC(=O)NC(c1ccc(N(C)C)cc1)c1ccc2cccnc2c1O (configuration not stated),59.2
CCN(CC)S(=O)(=O)c1ccc(NC(C)=O)cc1,.
SMILES,ER stress death
Cc1c(C(=O)Nc2cc(C(F)(F)F)cc(C(F)(F)F)c2)oc2ccccc12,.
COc1ccc(C2CC(=O)C3=C(C2)Nc2ccccc2NC3c2ccccc2Br)cc1OC (configuration not stated),.
COc1ccc(C2CC(=O)C3=C(C2)Nc2ccccc2NC3c2c(F)cccc2Cl)cc1 (configuration not stated),.
O=C(Nc1ccc(O)c(-c2nc3ccccc3s2)c1)c1cccc(Cl)c1Cl,.
C(=N\Nc1nc(Nc2ccccc2)nc(N2CCOCC2)n1)/c1ccc2ccccc2c1,.
CCOc1cc(/C=C2\C(=O)NC(=S)N(c3ccc(Br)cc3)C2=O)ccc1O,.
Cc1ccc(P(=O)(CSC(=N)N)c2ccc(C)cc2)cc1,58
Cc1ccc(C(=O)N/C(=C/c2cccs2)c2nc3ccccc3[nH]2)cc1,62
COc1cccc(OC)c1C(=O)Nc1cccc(Oc2ccc3c(c2)C(=O)N(c2ccccc2)C3=O)c1,.
O=C(CC(=S)c1cccs1)c1ccncc1,60.9
Cc1ccc(C2(c3ccc(C)cc3)CC2C(=O)Nc2ccncc2)cc1 (configuration not stated),.
COc1cccc(CN2CCN(C(=O)c3ccccc3)CC2)c1OC,.
Cc1ccc(C(=O)N/C(=C/c2cccnc2)c2nc3ccccc3[nH]2)cc1,.
CCOc1ccccc1CN(CCc1ccc2c(c1)OCO2)Cc1ccncc1,103
COc1ccc2c(c1)c(=O)oc1cc(OC(C)=O)ccc12,.
CC(=O)Nc1ccc(-c2ccc(OCc3ccccc3)cc2)cc1,.
C=CCc1cccc2cc(C(=O)NCc3ccco3)c(=O)oc12,.
O=C(NCC1CCCO1)/C(=C/c1ccc(-c2ccccc2Cl)o1)NC(=O)c1ccccc1 (configuration not stated),87
O=C1S/C(=C\c2ccc(-c3ccc([N+](=O)[O-])cc3)o2)C(=O)N1c1ccccc1,.
O=C(Cc1ccc(-c2ccccc2)cc1)NNC(=O)c1cccc(Cl)c1,.
